For five sequences, binding signal results are on record in paper PMC11006913.

Sequence of NKX3-2 (P78367 192-278): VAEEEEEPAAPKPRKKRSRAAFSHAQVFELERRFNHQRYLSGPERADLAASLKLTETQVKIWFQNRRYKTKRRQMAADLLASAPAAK

This assay has as its target NKX3-2 (Homo sapiens, UniProt P78367 192-278). Briefly: PBM; 200 nM protein, PBS. Particulars: dsDNA, one strand shown.
GCCTGACC: the binding signal was 10.6 upbm affinity estimate (log intensity, higher = more binding, comparable within an allelic series). In the case of GAGTGCAC, the binding signal was 12.4 upbm affinity estimate (log intensity, higher = more binding, comparable within an allelic series).

Take AGAGGGCA: the binding signal is 11.8 upbm affinity estimate (log intensity, higher = more binding, comparable within an allelic series).

As to GGCTCCCC, the binding signal is 10.6 upbm affinity estimate (log intensity, higher = more binding, comparable within an allelic series). The same measure for AGGAAAAA: 10.6 upbm affinity estimate (log intensity, higher = more binding, comparable within an allelic series).
